Reference: PubChem BioAssay (EPA / NIEHS)
Several values for one entry are separate records, joined by “and”; a condition that tells them apart may be missing. Equal values may be shown once. Some structures have more than one record in an assay (separate samples or runs), and their calls can disagree. Activity calls are given as the source filed them. Rule for the calls: active = hit-call score of the fitted dose curve at least 0.9, where 1 is the maximum; inactive = score below 0.9.

Molecular target: Hypoxia-inducible factor 1-alpha (Homo sapiens) (UniProt Q16665)
Test: ATG_HIF1a_CIS: Attagene CIS-FACTORIAL HepG2 Assay for human Hypoxia Inducible Factor 1 (HIF1A) (AID 2282951)
Conditions: HepG2 Attagene cis-factorial HIF1a reporter transcription; actives raise or lower the signal
Method in brief: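 Measures endogenous transcription-factor activity through cis-regulated reporter mRNA in HepG2. Cells dosed 24 h; transcripts quantified by RT-PCR with 6-FAM-labelled products separated by capillary electrophoresis; DMSO serves as negative control.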

Sequence of Hypoxia-inducible factor 1-alpha (Homo sapiens) (Q16665 whole entry, looked up): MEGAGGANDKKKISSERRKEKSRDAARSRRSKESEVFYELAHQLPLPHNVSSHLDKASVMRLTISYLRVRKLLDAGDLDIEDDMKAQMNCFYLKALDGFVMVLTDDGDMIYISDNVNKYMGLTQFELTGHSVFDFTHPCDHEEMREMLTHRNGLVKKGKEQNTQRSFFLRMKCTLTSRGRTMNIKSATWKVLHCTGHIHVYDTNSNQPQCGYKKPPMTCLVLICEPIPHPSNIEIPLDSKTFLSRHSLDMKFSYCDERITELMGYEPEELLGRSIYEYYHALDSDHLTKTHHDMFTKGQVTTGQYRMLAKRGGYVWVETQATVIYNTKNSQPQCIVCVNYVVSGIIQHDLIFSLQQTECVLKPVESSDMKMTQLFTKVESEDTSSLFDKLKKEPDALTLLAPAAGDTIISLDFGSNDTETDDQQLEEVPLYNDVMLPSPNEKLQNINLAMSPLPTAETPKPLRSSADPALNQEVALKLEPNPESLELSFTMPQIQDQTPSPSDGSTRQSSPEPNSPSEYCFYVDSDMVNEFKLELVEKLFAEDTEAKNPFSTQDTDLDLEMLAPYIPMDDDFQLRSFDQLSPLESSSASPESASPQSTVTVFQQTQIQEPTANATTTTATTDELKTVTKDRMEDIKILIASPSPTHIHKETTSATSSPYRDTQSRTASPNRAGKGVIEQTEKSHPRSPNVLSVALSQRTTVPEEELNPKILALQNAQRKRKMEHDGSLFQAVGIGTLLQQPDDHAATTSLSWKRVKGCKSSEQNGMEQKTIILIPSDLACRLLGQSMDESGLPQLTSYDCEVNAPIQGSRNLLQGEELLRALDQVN

Row | Structure (SMILES) | outcome
1 | NC(N)=NC(N)=NCCc1ccccc1 | inactive
2 | CC/C=C\CCOC(=O)C(C)C | inactive
3 | CC(C)=CCCC(C)=CC(=O)O | inactive
4 | CCC=C(C)C=O | inactive
5 | C=C1CC[C@H]2O[C@]2(C)CC[C@@H]2[C@@H]1CC2(C)C | inactive
6 | CCO[Si](CCC#N)(OCC)OCC | inactive
7 | CC(C)(O)CCc1ccccc1 | inactive
8 | CC(=O)C1C(=O)C=C(C)OC1=O (stereo not drawn) | inactive
9 | CCc1cccc(O)c1 | inactive
10 | CCC(C)(C)C1CCC(OC)CC1 (stereo not drawn) | inactive
11 | C=CC(=O)OCC(CO)(COC(=O)C=C)COC(=O)C=C | inactive
12 | CN(C)c1ccc(C=O)cc1 | inactive
13 | C=C1CC/C=C(\C)CC[C@@H]2[C@@H]1CC2(C)C | inactive
14 | C=CC(C)(CCC=C(C)C)OC(=O)CC (stereo not drawn) | inactive
15 | CCCCCCCCCCOC(=O)c1ccccc1C(=O)OCCCCCCCC | inactive
16 | O=C1CCCCCCCCCCCC(=O)OCCO1 | inactive
17 | NC(=O)c1c(Cl)cccc1Cl | inactive
18 | CC1=C(C=O)C(C)(C)CCC1 | inactive
19 | CC(C)OB(OC(C)C)OC(C)C | inactive
20 | CCC(=O)OCC=Cc1ccccc1 | inactive
21 | CC(C)CCOC(=O)CC(C)C | inactive
22 | O=c1cc[nH]cc1 | inactive
23 | CCC(C)(CCCC(C)C)OC(C)=O (stereo not drawn) | inactive
24 | O=C1OCc2ccccc21 | inactive

Molecular target: Hepatocyte nuclear factor 6 (Homo sapiens) (UniProt Q9UBC0)
Test: ATG_HNF6_CIS: Attagene CIS-FACTORIAL HepG2 Assay for human Hepatocyte Nuclear Factor 6 (HNF6) (AID 2282952)
Conditions: HepG2 Attagene cis-factorial HNF6 reporter transcription; actives raise or lower the signal
Method in brief: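 Readout: fluorescent reporter-transcript fragments resolved by capillary electrophoresis after RT-PCR, reflecting endogenous factor activity in transfected HepG2. Exposure 24 h. Gain or loss of signal fitted bidirectionally against DMSO.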

Sequence of Hepatocyte nuclear factor 6 (Homo sapiens) (Q9UBC0 whole entry, looked up): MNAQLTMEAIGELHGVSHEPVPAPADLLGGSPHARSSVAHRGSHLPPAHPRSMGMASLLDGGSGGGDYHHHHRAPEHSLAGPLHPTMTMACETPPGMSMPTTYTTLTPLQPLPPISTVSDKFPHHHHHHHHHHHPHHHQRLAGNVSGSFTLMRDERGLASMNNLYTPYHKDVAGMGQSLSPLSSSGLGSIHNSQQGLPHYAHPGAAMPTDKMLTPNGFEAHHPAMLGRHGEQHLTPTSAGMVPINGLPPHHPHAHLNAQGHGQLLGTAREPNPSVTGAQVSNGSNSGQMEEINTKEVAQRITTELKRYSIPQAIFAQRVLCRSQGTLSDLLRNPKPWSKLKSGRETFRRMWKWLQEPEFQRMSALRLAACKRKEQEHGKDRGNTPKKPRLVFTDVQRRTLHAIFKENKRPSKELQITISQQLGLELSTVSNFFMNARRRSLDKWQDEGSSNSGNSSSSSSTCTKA

Row | Structure (SMILES) | outcome | AC50
25 | NC(N)=NC(N)=NCCc1ccccc1 | inactive | 
26 | CC/C=C\CCOC(=O)C(C)C | inactive | 
27 | CC(C)=CCCC(C)=CC(=O)O | inactive | 
28 | CCC=C(C)C=O | inactive | 
29 | C=C1CC[C@H]2O[C@]2(C)CC[C@@H]2[C@@H]1CC2(C)C | inactive | 
30 | CCC(=O)OC/C=C(\C)CCC=C(C)C | inactive | 
31 | CCO[Si](CCC#N)(OCC)OCC | inactive | 
32 | CC(C)(O)CCc1ccccc1 | inactive | 
33 | CC(=O)C1C(=O)C=C(C)OC1=O (stereo not drawn) | inactive | 
34 | CCc1cccc(O)c1 | inactive | 
35 | CC(CO)(CO)[N+](=O)[O-] | inactive | 
36 | C[C@H](CCC(=O)O)[C@H]1CC[C@H]2[C@@H]3CC[C@@H]4C[C@H](O)CC[C@]4(C)[C@H]3CC[C@]12C |  | 146 µM (active)
37 | CCC(C)(C)C1CCC(OC)CC1 (stereo not drawn) | inactive | 
38 | C=CC(=O)OCC(CO)(COC(=O)C=C)COC(=O)C=C | inactive | 
39 | CN(C)c1ccc(C=O)cc1 | inactive | 
40 | CC1=CCC(C(C)(C)O)CC1 (stereo not drawn) | inactive | 
41 | CC(=O)CC(=O)N(C)C | inactive | 

Row | Structure (SMILES) | outcome | AC50
42 | CCCc1ccc(O)cc1 | inactive | 
43 | C=C1CC/C=C(\C)CC[C@@H]2[C@@H]1CC2(C)C | inactive | 
44 | C=CC(C)(CCC=C(C)C)OC(=O)CC (stereo not drawn) | inactive | 
45 | CCCCCCCCCCOC(=O)c1ccccc1C(=O)OCCCCCCCC | inactive | 
46 | CC(O)COCC(C)O (stereo not drawn) | inactive | 
47 | O=C1CCCCCCCCCCCC(=O)OCCO1 | inactive | 
48 | NC(=O)c1c(Cl)cccc1Cl | inactive | 
49 | c1ccc2c(c1)-c1ccc3ccc4cccc5cc-2c1c3c45 | inactive | 
50 | CC1=C(C=O)C(C)(C)CCC1 | inactive | 
51 | CC(C)OB(OC(C)C)OC(C)C | inactive | 
52 | COc1ccc2[nH]cc(CCNC(C)=O)c2c1 | inactive | 
53 | CCC(=O)OCC=Cc1ccccc1 | inactive | 
54 | CC(C)CCOC(=O)CC(C)C | inactive | 
55 | C#C[C@]1(O)CC[C@H]2[C@@H]3CCc4cc(O)ccc4[C@H]3CC[C@@]21C | inactive | 58.1 µM (active) and 100 µM (active)
56 | O=c1cc[nH]cc1 | inactive | 
57 | CCC(C)(CCCC(C)C)OC(C)=O (stereo not drawn) | inactive | 
58 | O=C1OCc2ccccc21 | inactive | 

Molecular target: Heat shock factor protein 1 (Homo sapiens) (UniProt Q00613)
Test: ATG_HSE_CIS: Attagene CIS-FACTORIAL HepG2 Assay for human Heat Shock Transcription Factor 1 (HSE) (AID 2282953)
Conditions: HepG2 HSE cis-reporter, Attagene RNA transcription; actives raise or lower the signal
Method in brief: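 HepG2, transient MRTU transfection, cis-promoter reporters (endogenous TF activity). 24 h compound. RNA → oligo(dT) RT → PCR → 6-FAM primer extension → HpaI cut → CE. Bidirectional fit vs DMSO.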

Sequence of Heat shock factor protein 1 (Homo sapiens) (Q00613 whole entry, looked up): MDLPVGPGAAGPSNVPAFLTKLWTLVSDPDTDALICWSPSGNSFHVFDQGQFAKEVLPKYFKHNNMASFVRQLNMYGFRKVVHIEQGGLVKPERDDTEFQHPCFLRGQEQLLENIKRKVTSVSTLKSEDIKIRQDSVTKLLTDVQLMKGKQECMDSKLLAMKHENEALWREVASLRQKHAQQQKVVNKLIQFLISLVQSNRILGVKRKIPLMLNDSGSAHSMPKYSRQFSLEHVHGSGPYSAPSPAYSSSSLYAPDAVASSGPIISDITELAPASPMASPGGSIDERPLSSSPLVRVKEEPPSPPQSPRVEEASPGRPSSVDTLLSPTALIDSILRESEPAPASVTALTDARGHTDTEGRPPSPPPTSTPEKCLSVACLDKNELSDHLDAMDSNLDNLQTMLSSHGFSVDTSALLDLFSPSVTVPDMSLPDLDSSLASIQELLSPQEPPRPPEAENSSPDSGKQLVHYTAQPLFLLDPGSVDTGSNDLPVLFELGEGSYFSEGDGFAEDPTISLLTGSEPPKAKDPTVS

Row | Structure (SMILES) | outcome | AC50
59 | NC(N)=NC(N)=NCCc1ccccc1 | inactive | 
60 | CC/C=C\CCOC(=O)C(C)C | inactive | 
61 | CC(C)=CCCC(C)=CC(=O)O | inactive | 
62 | CCC=C(C)C=O | inactive | 
63 | C=C1CC[C@H]2O[C@]2(C)CC[C@@H]2[C@@H]1CC2(C)C | inactive | 
64 | CCC(=O)OC/C=C(\C)CCC=C(C)C | inactive | 
65 | CCO[Si](CCC#N)(OCC)OCC | inactive | 
66 | CC(C)(O)CCc1ccccc1 | inactive | 
67 | CC(=O)C1C(=O)C=C(C)OC1=O (stereo not drawn) | inactive | 
68 | CCc1cccc(O)c1 | inactive | 
69 | C[C@H](CCC(=O)O)[C@H]1CC[C@H]2[C@@H]3CC[C@@H]4C[C@H](O)CC[C@]4(C)[C@H]3CC[C@]12C |  | 25.6 µM (active)
70 | CCC(C)(C)C1CCC(OC)CC1 (stereo not drawn) | inactive | 
71 | C=CC(=O)OCC(CO)(COC(=O)C=C)COC(=O)C=C |  | 161 µM (active)
72 | CN(C)c1ccc(C=O)cc1 | inactive | 
73 | CC1=CCC(C(C)(C)O)CC1 (stereo not drawn) | inactive | 
74 | CC(=O)CC(=O)N(C)C | inactive | 
75 | CCCc1ccc(O)cc1 | inactive | 

Row | Structure (SMILES) | outcome | AC50
76 | C=C1CC/C=C(\C)CC[C@@H]2[C@@H]1CC2(C)C | inactive | 
77 | C=CC(C)(CCC=C(C)C)OC(=O)CC (stereo not drawn) | inactive | 
78 | CCCCCCCCCCOC(=O)c1ccccc1C(=O)OCCCCCCCC | inactive | 
79 | CC(O)COCC(C)O (stereo not drawn) | inactive | 
80 | O=C1CCCCCCCCCCCC(=O)OCCO1 | inactive | 
81 | NC(=O)c1c(Cl)cccc1Cl | inactive | 
82 | c1ccc2c(c1)-c1ccc3ccc4cccc5cc-2c1c3c45 | inactive | 
83 | CC1=C(C=O)C(C)(C)CCC1 | inactive | 
84 | CC(C)OB(OC(C)C)OC(C)C | inactive | 
85 | COc1ccc2[nH]cc(CCNC(C)=O)c2c1 | inactive | 
86 | CCC(=O)OCC=Cc1ccccc1 | inactive | 
87 | CC(C)CCOC(=O)CC(C)C | inactive | 
88 | C#C[C@]1(O)CC[C@H]2[C@@H]3CCc4cc(O)ccc4[C@H]3CC[C@@]21C | inactive | 59.2 µM (active) [middle of 4 runs]
89 | O=c1cc[nH]cc1 | inactive | 
90 | CCC(C)(CCCC(C)C)OC(C)=O (stereo not drawn) | inactive | 
91 | O=C1OCc2ccccc21 | inactive | 
